What follows are compounds tested on Caenorhabditis elegans (assay: growth (movement index) relative to DMSO control, secondary screen (log2 fold change); higher = more growth (less anthelmintic activity)). Details: 10 µM, 5 days, 20 °C, stage: L1 start.
Procedure: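 C. elegans growth assay: synchronised L1 larvae (~20 per well) in S-complete medium with HB101 E. coli were grown in 96-well plates with Pathogen Box compound at 10 µM (1% DMSO) for 5 days at 20 °C. Motility/growth was quantified by whole-plate movie imaging (INVAPP/Paragon movement index). The score is the log2 fold change of the median movement of 5 replicate wells (on different plates) relative to DMSO-only wells. The secondary screen retested the top 20 hits with the same library material (n = 5, 10 µM).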

Structure (SMILES)	growth (log2)
CCc1nn(C)c(C(=O)NCc2ccc(Oc3ccc(C)cc3)cc2)c1Cl	-10.6
CC1(C)OB(O)c2ccc(C3=NOC(c4cc(Cl)c(F)c(Cl)c4)(C(F)(F)F)C3)cc21 (configuration not stated)	-0.316

Source: the supplement of paper PMC5734697
